Rows were chosen to be rich in hits. Some 1.9% of all compounds tested hit in one or more screens of this group.
PriA SSB inh – inhibitors of Klebsiella pneumoniae PriA binding to SSB C-terminal tail, primary screen, biochemical, AlphaScreen. AID 1272365, 2023. 0.6% of 430,000 active. AlphaScreen SSBct-PriA binding, biotinylated peptide. inhibition, % at 33 µM; in the data active means inhibition mostly above about 37%, no sharp cut-off; inactive means mostly below about 20%
PrPC surface inh – inhibitors of human cell surface prion protein PrPC, primary screen, cell-based, TR-FRET. inhibition, % at 13.8 µM. AID 720596, 2013. 0.43% of 370,000 active. TR-FRET read-out. Major prion protein (Homo sapiens), P04156; in the data active means inhibition above about 24%
PrP 5UTR inh – inhibition of PrP 5' UTR reporter expression | cell-based PrP 5' UTR mRNA reporter, plate reader | inhibition, % (test concentration not listed) | 0.35% of 340,000 active; in the data active means inhibition above about 52%
BJeLR lethal – MLPCN primary cell-based screen for lethality selective to Ras in HRASV12 cells | 0.17% of 300,000 active | inhibition, % (concentration not given with the values) | BJeLR (HRASV12) viability, CellTiter-Glo ATP luminescence, 48 h; in the data active means inhibition above about 50%; inconclusive means no clear call, values can overlap the other calls
PfHsp40 yeast – rescue of yeast from PfHsp40 toxicity, primary screen, S. cerevisiae, ATP luminescence | 0.68% of 340,000 active | growth rescue, % at 12.5 µM | AID 504582, 2011 | S. cerevisiae expressing PfHsp40, growth rescue; in the data active means growth rescue above about 28%, passing the limit was not always enough; inconclusive means no clear call, values can overlap the other calls;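 further: yeast W303a lacking pdr1 and pdr3 grown in galactose medium; growth measured after three days at 30 °C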
RecA intein inh – Mtb RecA intein splicing inhibitors, primary screen, biochemical, fluorescence, HTS; Protein RecA (Mycobacterium tuberculosis (strain ATCC 25618 / H37Rv)), P9WHJ3; cell-free RecA intein splicing; inhibition, % (test concentration not listed); 0.75% of 290,000 active; in the data active means inhibition above about 30%; inconclusive means no clear call, values can overlap the other calls
Target sequence (P9WHJ3 whole entry, looked up): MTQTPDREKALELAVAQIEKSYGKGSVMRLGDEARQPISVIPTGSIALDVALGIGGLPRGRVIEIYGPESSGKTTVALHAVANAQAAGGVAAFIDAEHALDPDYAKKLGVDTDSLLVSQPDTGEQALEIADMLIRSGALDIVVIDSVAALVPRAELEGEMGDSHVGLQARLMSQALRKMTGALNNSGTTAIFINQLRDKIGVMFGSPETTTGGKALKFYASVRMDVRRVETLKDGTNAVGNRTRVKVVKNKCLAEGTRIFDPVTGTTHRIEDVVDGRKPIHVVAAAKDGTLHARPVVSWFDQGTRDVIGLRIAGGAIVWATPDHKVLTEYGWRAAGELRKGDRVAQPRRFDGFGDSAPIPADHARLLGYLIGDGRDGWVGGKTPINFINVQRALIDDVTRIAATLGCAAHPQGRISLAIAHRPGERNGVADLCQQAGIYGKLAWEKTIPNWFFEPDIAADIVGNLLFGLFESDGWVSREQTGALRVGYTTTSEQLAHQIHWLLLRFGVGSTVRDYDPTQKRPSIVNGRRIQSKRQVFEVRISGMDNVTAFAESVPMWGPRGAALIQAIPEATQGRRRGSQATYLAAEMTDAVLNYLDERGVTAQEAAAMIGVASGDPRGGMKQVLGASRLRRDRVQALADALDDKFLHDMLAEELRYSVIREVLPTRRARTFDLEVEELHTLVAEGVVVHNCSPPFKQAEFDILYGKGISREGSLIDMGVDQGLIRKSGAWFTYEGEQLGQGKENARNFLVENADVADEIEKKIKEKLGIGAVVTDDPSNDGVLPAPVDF
Numbers stand for hits; n = inactive; u = inconclusive; x = not tested or not shown; ! = not active in a repeat.

SMILES | PriA SSB inh | PrPC surface inh | PrP 5UTR inh | BJeLR lethal | PfHsp40 yeast | RecA intein inh
N#CC(c1nc2ccccc2nc1N1CCCC1)S(=O)(=O)c1ccccc1 (stereo not drawn) | n | n | x | n | n | n
Cc1n[nH]c(=O)nc1NN=Cc1cccs1 | 59 | x | x | x | x | x
Cc1cc(OC2CCN(S(=O)(=O)Cc3ccccc3F)CC2)cc(=O)n1C | n | x | x | x | x | x
CCOC(=O)/C(C#N)=C\c1ccc(O)c(OC)c1 | n | n | n | n | n | 40.4
O=C(COC(=O)c1cnc(Cl)c(Cl)c1)NCCC1=CCCCC1 | n | n | n | n | 30.4 | n
CCOc1ccc(-c2cn3c(CC(=O)NCc4ccccc4)csc3n2)cc1 | n | x | x | x | x | x
NS(=O)(=O)c1ccc(CCNC(=O)C2CN(C(=O)c3ccc4c(c3)OCO4)C2)cc1 | n | x | x | x | x | x
CCOC(=O)c1ccc(Nc2c(N)c(=O)oc3ccccc23)cc1 | n | x | x | x | x | x
Cc1cc(=O)[nH]c(NN=Cc2cc(C)n(-c3ccccc3)c2C)n1 | n | x | x | x | x | x
O=C(Nc1nc(-c2ccccn2)cs1)C1CCCCN1S(=O)(=O)c1cccs1 (stereo not drawn) | 104 | x | x | x | x | x
C/C(=C/C(=O)O)C(=O)Nc1ccc(S(=O)(=O)N2CCOCC2)cc1 | n | x | x | x | x | x
CNS(=O)(=O)c1cccc(C(=O)OCC(=O)NC(C)CCc2ccccc2)c1 (stereo not drawn) | n | n | n | n | n | n
Cc1ccc(NCCN(C)C)c2c(=O)c3cc(O)ccc3sc12 | 62 | n | n | x | n | x
O=C(NCc1ccco1)c1cc(-c2ccccc2)nn1CC1CC(c2cccnc2)=NO1 (stereo not drawn) | n | n | n | n | n | n
O=C1CC(c2noc(-c3ccccc3F)n2)CN1Cc1ccccc1 (stereo not drawn) | n | x | x | x | x | x
CCOc1ccc(CN(C(=O)c2oc3ccccc3c2C)C2CCS(=O)(=O)C2)cc1 (stereo not drawn) | n | n | x | x | n | n
CNC(=O)c1ccsc1NC(=O)c1ccccc1 | n | n | n | n | n | n
CCCN1CCCc2cc(CCNS(=O)(=O)c3ccc4c(c3)OCCO4)ccc21 | 67.0 | x | x | x | x | x
O=C(NN=Cc1ccc(O)c2ncccc12)c1cccc(Br)c1 | n | x | x | x | x | x
S=C1SCN(Cc2ccccn2)CN1Cc1ccco1 | 48 | n | n | n | n | n
CCCc1[nH]nc2c1C(c1ccc(OCCN3CCOCC3)c(OCC)c1)C(C#N)=C(N)O2 (stereo not drawn) | n | n | n | n | n | 44.4
O=C(O)c1cc2c(s1)CCCC2 | n | n | n | n | n | x
COc1ccccc1CNC(=O)CSc1ccc(-c2ccccn2)nn1 | n | n | n | n | 314 | n
Cc1nc(C)c(C(=O)NCCNC(=O)c2ccc(NC(=O)C(C)C)cc2)s1 | n | x | x | x | x | x
COc1cccc(-c2sc3ccccc3c2-c2ccc(OCCN(C)C)cc2)c1 | 40.3 | n | n | x | n | x
SMILES | PriA SSB inh | PrPC surface inh | PrP 5UTR inh | BJeLR lethal | PfHsp40 yeast | RecA intein inh
COc1ccc2[nH]c(=O)c(CN(Cc3nnnn3Cc3ccco3)C3CCCCC3)cc2c1 | n | n | n | n | n | n
CC[C@@H](C)[C@H](NC(=O)OC(C)(C)C)c1nnc(S(=O)(=O)Cc2cc(C)ccc2C)o1 | n | n | n | n | u | x
Cc1ccc(C)c(NS(=O)(=O)c2ccc(-c3cnc(C4CC4)o3)cc2)c1 | n | n | n | 52 | n | n
Cc1cc([N+](=O)[O-])cc(/C=N/n2c(C)nc3ccccc3c2=O)c1O | x | n | n | n | 191.8 | n
CCCNc1nc(SCC)nc2c1cnn2CCNC(=O)c1c(-c2ccccc2Cl)noc1C | 88 | x | x | x | x | x
CC(=O)Nc1ccc2c(c1)CCc1ccccc1-2 | n | n | n | n | n | n
COc1cc(C2(c3ccc(O)c(OC)c3)C(=O)Nc3c(C)cc(Br)cc32)ccc1O | n | n | n | n | n | 42
CCc1ccc(/C=C2/SC(=S)N(CCC(=O)Nc3cccnc3)C2=O)cc1 | n | n | n | 102 | n | n
CCOc1ccc(-c2cc(=O)n(CC(=O)N3CCN(c4ccccc4OC)CC3)cn2)cc1 | n | x | x | x | x | x
COC(=O)c1ccc(-c2noc(CN3CCCC(CNC(C)=O)C3)n2)cc1 (stereo not drawn) | n | n | 58.4 | n | n | n
CC(=O)Nc1cccc(NC(=O)CSc2nc(CC(=O)Nc3cc(Cl)ccc3C)cs2)c1 | n | x | x | x | x | x
Cc1cc(C)c(C(=O)CC(=O)c2cccnc2)c(C)c1 | n | n | n | x | 285.8 | x
O=[N+]([O-])c1ccc(Oc2ccc(S(=O)(=O)Nc3ccccc3)cc2)cc1 | n | x | n | n | 388.1 | n
CSc1ccc(-c2sc(Nc3cccc4ccccc34)n[n+]2-c2ccccc2)cc1 | 47.2 | n | n | n | n | n
Oc1ccc(CNc2cccc(F)c2)c2cccnc12 | n | n | x | x | x | x
Cc1ccc(NC(=O)c2oc3ccccc3c2NC(=O)c2c(F)cccc2Cl)cc1C | n | x | x | x | x | x
CCCn1c(N)c(C(c2ccc(C(=O)OC)cc2)N2CCN(c3ccccc3)CC2)c(=O)[nH]c1=O (stereo not drawn) | n | n | n | n | n | n
CNS(=O)(=O)c1ccc(NC(=O)c2cnn3c(C(F)F)cc(-c4ccccc4)nc23)cc1 | n | n | n | n | n | n
Oc1cnn(-c2ccccc2)c1 | n | n | n | n | n | 63.5
OCc1ccc(-c2nn(Cc3ccccc3)c3ccccc23)o1 | 41 | n | n | n | n | n
CCCCNC(=O)CSc1nc(COc2ccccc2)nc2ccccc12 | n | n | n | n | n | n
O=C(Cc1csc(Nc2ccccc2)n1)N1CCN(c2ccccn2)CC1 | n | x | x | x | x | x
O=[N+]([O-])c1cc(C(F)(F)F)ccc1NCCc1c[nH]c2ccc(O)cc12 | n | n | n | n | 484.1 | n
CN(C)c1ccc(CCNC(=O)C(=O)Nc2ccc(F)cc2F)cc1 | n | x | x | x | x | x
O=C(NCCOc1ccccc1)NCC1(c2cccs2)CCCC1 | n | x | x | x | x | x
SMILES | PriA SSB inh | PrPC surface inh | PrP 5UTR inh | BJeLR lethal | PfHsp40 yeast | RecA intein inh
CCOc1coc(C(=O)NCCCc2ccccc2)cc1=O | n | x | x | x | x | x
CCN(CC)CCCNC(=O)c1cc(-c2ccccc2)c(N2CCCCC2)s1 | n | n | x | 51 | n | n
COc1ccc(/C=C2/SC(=O)N(NS(=O)(=O)c3ccccc3)C2=S)cc1OC | n | n | n | n | 35 | x
COC(=O)c1sc2ccccc2c1NC(=O)c1cccc(C(=O)Nc2c(C(=O)OC)sc3ccccc23)n1 | n | x | x | x | x | x
COCCN1CCCc2ccc(NC(=O)c3ccc(Br)cc3)cc21 | 61 | x | x | x | x | x
O=Nc1c2cc3ccccc3[nH]c-2c2ccccc12 | n | n | n | x | 54 | x
